From PubChem BioAssay (NCI)
The panel holds about 83,000 compounds, 20% with a hit somewhere; the sample as a whole holds those more often.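 Cell lines were cultured in 96-well plates, exposed to a single compound concentration, and assessed for percent growth 48 hours later.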 Unmarked numbers belong to inactive results. Calls of active or inactive are those of the source. Rule for the calls: active = growth percent below 10; inactive = the rest.

Each molecule was assayed on CCRF-CEM leukemia (assay: NCI-60 one-dose screen, 48 h (100 = growth as untreated, 0 = no growth, -100 = all killed)). Details: 10 µM unless noted.

Question: `CC(C)(C)c1[nH]nc2c1C(c1cc3ccccc3[nH]c1=O)Nc1cc(C(=O)OCc3ccccc3)ccc1N2` (centres undefined) was tested. Which growth did it give?
Answer: 37.9%

Question: With `CC(C)=CCC[C@](C)(O)[C@H]1CC[C@]2(C)[C@@H]1CC[C@@H]1[C@@]3(C)C/C(=C/c4ccc(Br)cc4)C(=O)C(C)(C)[C@@H]3CC[C@]12C` as the molecule, how does the growth read?
Answer: 83.4%

Question: How did the growth turn out when `O=Cc1nc2ccccc2[nH]1` was run?
Answer: 99.8%

Question: Which growth does the source give for `Cn1cc(-c2nc(-c3c[nH]c4ncccc34)cs2)c2ccccc21` here?
Answer: 75.5%

Question: `Nc1ccc(Br)cn1` was tested. Which growth did it give?
Answer: 80.4%

Question: `CC(C)(C)c1ccc(OCCCCCCCN2CCNCC2)cc1` was tested. Which growth did it give?
Answer: 17.8%

Question: With `Nc1ccc(Cl)cn1` as the molecule, how does the growth read?
Answer: 107%

Question: For `Cc1ccc(-c2nc([P+](c3ccccc3)(c3ccccc3)c3ccccc3)c(N3CCOCC3)o2)cc1`, which growth is on record?
Answer: 8.32% (active)

Question: Which growth does the source give for `C=C(C)[C@@H]1CC[C@]2(C)[C@H](CC=C3[C@@H]4CC(C)(C)CC[C@]4(C=O)CC[C@]32C)[C@@]1(C)CCCN` here?
Answer: 52.9%

Question: `CC(C)(C)c1cc(-n2c(-c3ccc(Cl)cc3)nc3cc(C(=O)Nc4ccc(Cl)cc4)ccc32)n[nH]1` was tested. Which growth did it give?
Answer: 62.5%

Question: Which growth does the source give for `O=C1C(Cl)=C(Nc2ccc(S(=O)(=O)c3ccc(NC4=C(Cl)C(=O)c5ccccc5C4=O)cc3)cc2)C(=O)c2ccccc21` here?
Answer: 21.1%

Question: How did the growth turn out when `COC(=O)[C@]12CC[C@@H](C(=O)/C=C/c3cccnc3)[C@@H]1[C@H]1CC[C@@H]3[C@@]4(C)C/C(=C/c5cccnc5)C(=O)C(C)(C)[C@@H]4CC[C@@]3(C)[C@]1(C)CC2` was run?
Answer: 0.953% (active)

Question: How did the growth turn out when `CCCCC(=O)OC1CCCCC1C` (centres undefined) was run?
Answer: 94.3%

Question: With `COc1ccc(/C=C/C(=O)NCCO)cc1` as the molecule, how does the growth read?
Answer: 104%

Question: How did the growth turn out when `Nc1nc2c(c(=O)[nH]1)C(c1ccc3c(c1)OCO3)C=C(C(=O)O)N2` (centres undefined) was run?
Answer: 126%

What follows are molecules tested on MOLT-4 leukemia in the same assay as above. Details: 10 µM unless noted.

Question: For `CC(C)(C)c1[nH]nc2c1C(c1cc3ccccc3[nH]c1=O)Nc1cc(C(=O)OCc3ccccc3)ccc1N2` (centres undefined), which growth is on record?
Answer: 18%

Question: `CC(C)=CCC[C@](C)(O)[C@H]1CC[C@]2(C)[C@@H]1CC[C@@H]1[C@@]3(C)C/C(=C/c4ccc(Br)cc4)C(=O)C(C)(C)[C@@H]3CC[C@]12C` was tested. Which growth did it give?
Answer: 84.1%

Question: For `O=Cc1nc2ccccc2[nH]1`, which growth is on record?
Answer: 95.4%

Question: Which growth does the source give for `Cn1cc(-c2nc(-c3c[nH]c4ncccc34)cs2)c2ccccc21` here?
Answer: 77.8%

Question: Which growth does the source give for `Nc1ccc(Br)cn1` here?
Answer: 91.5%

Question: `Cc1nn(-c2ccc(Br)cc2)c2nc3[nH]c(=O)[nH]c(=O)c3nc12` was tested. Which growth did it give?
Answer: 116%

Question: For `Cn1cc(-c2csc(-c3cn(C(=O)OC(C)(C)C)c4ccccc34)n2)c2cccnc21`, which growth is on record?
Answer: 50%

Question: With `CC(C)(C)c1ccc(OCCCCCCCN2CCNCC2)cc1` as the molecule, how does the growth read?
Answer: 0.604% (active)

Question: `Nc1ccc(Cl)cn1` was tested. Which growth did it give?
Answer: 102%

Question: With `Cc1ccc(-c2nc([P+](c3ccccc3)(c3ccccc3)c3ccccc3)c(N3CCOCC3)o2)cc1` as the molecule, how does the growth read?
Answer: -8.12% (active)

Question: `C=C(C)[C@@H]1CC[C@]2(C)[C@H](CC=C3[C@@H]4CC(C)(C)CC[C@]4(C=O)CC[C@]32C)[C@@]1(C)CCCN` was tested. Which growth did it give?
Answer: 35.5%

Question: `CC(C)(C)c1cc(-n2c(-c3ccc(Cl)cc3)nc3cc(C(=O)Nc4ccc(Cl)cc4)ccc32)n[nH]1` was tested. Which growth did it give?
Answer: 45.7%

Question: `O=C1C(Cl)=C(Nc2ccc(S(=O)(=O)c3ccc(NC4=C(Cl)C(=O)c5ccccc5C4=O)cc3)cc2)C(=O)c2ccccc21` was tested. Which growth did it give?
Answer: 19%

Question: Which growth does the source give for `COC(=O)[C@]12CC[C@@H](C(=O)/C=C/c3cccnc3)[C@@H]1[C@H]1CC[C@@H]3[C@@]4(C)C/C(=C/c5cccnc5)C(=O)C(C)(C)[C@@H]4CC[C@@]3(C)[C@]1(C)CC2` here?
Answer: -31.3% (active)

Question: `NC1(N)C=CC2=C(C=C1)C1(N)C3=C(C=CC(N)(N)C=C3)N2C2(N)C3=C(C=CC(N)(N)C=C3)N1C1=C2C=CC(N)(N)C=C1` was tested. Which growth did it give?
Answer: 32.6%

Question: Which growth does the source give for `CCCCC(=O)OC1CCCCC1C` (centres undefined) here?
Answer: 109%

Question: With `COc1ccc(/C=C/C(=O)NCCO)cc1` as the molecule, how does the growth read?
Answer: 101%

Question: `COc1ccc(NC(=O)c2ccc3c(c2)nc(-c2cc4ccccc4[nH]c2=O)n3-c2cc(C(C)(C)C)[nH]n2)cc1` was tested. Which growth did it give?
Answer: 63.1%

Question: With `Nc1nc2c(c(=O)[nH]1)C(c1ccc3c(c1)OCO3)C=C(C(=O)O)N2` (centres undefined) as the molecule, how does the growth read?
Answer: 106%
